# Screens as filed in PubChem.
# FGF22 binding-1: FGF22 (human) thermal shift binding; Q9HCT0; 340,000 compounds, 1.5% hits; recombinant FGF22 thermal shift, SYPRO orange fluorescence; percent of sucrose octasulfate shift, DMSO zero; activity (Tm shift, normalised), % at 9.99 µM;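 active means mean Tm shift, scaled 0 neutral to 100 positive control, at about 1.3% or above, every replicate too, limit read from the data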
# Target sequence (Q9HCT0 whole entry, looked up): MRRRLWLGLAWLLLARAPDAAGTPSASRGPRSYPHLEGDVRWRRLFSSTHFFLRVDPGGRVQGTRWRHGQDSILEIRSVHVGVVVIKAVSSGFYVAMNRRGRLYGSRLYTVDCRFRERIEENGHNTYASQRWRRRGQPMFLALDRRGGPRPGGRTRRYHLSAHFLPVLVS
# Vif inh: HIV Vif inhibition; HEK293T cells, Vif self-association by quenched fluorescence, imaging, 24 h; inhibition, % at 7.49 µM; 340,000 compounds, 0.35% hits; AID 602346; in the data active means inhibition above about 50%, passing the limit was not always enough
# CFTR F508del cor: CFTR F508del correction in bronchial cells | CFBE cells, YFP halide quenching; stimulated with forskolin plus potentiator P3; % fluorescence drop versus neutral controls | activity (quench increase), % at 7.58 µM | 350,000 compounds, 0.36% hits;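 active means mean added fluorescence quench of at least 8% versus neutral control, with both replicates also reaching 8%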;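 further: cells transiently co-express mutant CFTR-F508del with the halide-sensitive YFP; corrector assay measuring rescue of mutant channel to the surface after 24 h compound exposure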
# FGF22 binding-2: FGF22 (human) binding in thermal shift | 1,000 compounds, 2% hits | thermal shift activity, °C (ΔTm) at 38 µM | shares compounds with FGF22 binding-1 | recombinant FGF22 thermal shift, SYPRO orange fluorescence;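 active means fitted rise in melting shift crosses a set limit at or below the top valid dose tested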
# FGF22 TSA: binders of human FGF22 by thermal shift. shares compounds with FGF22 binding-1. Thermal shift assay, SYPRO orange, melting temperature shift. Tm shift (activity), % at 38 µM. 50 tested, under 10 active. AID 743017;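 active means compounds whose fitted dose curve of melting temperature shift rises past a set threshold within the tested doses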
# SYPRO no-protein: compound-only SYPRO artifact for FGF22 binders; 1,000 compounds, 2% hits; compound-only SYPRO orange thermal shift counter-screen, no protein; AC50, µM (doses to about 38 µM); shares compounds with FGF22 binding-1; AID 743019;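 active means rising signal whose fitted curve reaches the 0.54 level within the top valid dose, showing a melting point, actives reach about 13 µM in these data; inactive means the rest, including activity in the opposite direction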; further: value is where the raw curve crosses a fixed level and not half-maximal
# Starred values were filed as active, the others as inactive; i = inactive; · = not tested or not shown; [ ] = remark or other dose. Rows were chosen to be rich in hits. Some 1.7% of all compounds tested hit in one or more screens of this group.
SMILES,FGF22 binding-1,Vif inh,CFTR F508del cor,FGF22 binding-2,SYPRO no-protein,others
CCN1[C@@H]2Cn3c(ccc(-c4ccccc4)c3=O)[C@H]1[C@@H](C(=O)NC1CCC1)[C@@H]2CO,0.0,·,0.4,·,·,
CC(=O)N(C)C[C@H]1Oc2ncc(C#C[C@@H](C)O)cc2C(=O)N([C@@H](C)CO)C[C@@H]1C,0.4,·,-1.2,·,·,
C/C=C/C(=O)OCC(=O)Nc1cc(OC)c([N+](=O)[O-])cc1C,0.2,-5.2,3.5,·,·,
C[C@H]1CN([C@@H](C)CO)C(=O)c2cccc(NC(=O)C3CC3)c2O[C@@H]1CN(C)C(=O)NC1CCCCC1,-0.1,·,1.1,·,·,
COc1cc(/C=C2/S/C(=N/S(=O)(=O)Cc3ccccc3)NC2=O)c([N+](=O)[O-])cc1OC,1.9*,4.3,0.4,0.108,i,
COC(=O)CNC(=O)C1Cc2ccccc2CN1S(=O)(=O)c1cccs1 (configuration not stated),0.4,·,0.2,·,·,
CCCCCCCC(=O)OCC(COC(=O)CCCCCCC)OC(=O)CCCCCCC,0.2,9.1,-3.2,·,·,
COc1ccc2c(/C=N/NS(=O)(=O)c3ccc(C)cc3)c[nH]c2c1,2.7*,-8.4,0.0,-0.208,i,
COc1ccc(/C=N/NC(=O)c2ccc(NS(=O)(=O)c3cccs3)cc2)cc1,1.7*,4.8,-1.2,-0.093,i,
O=C(Nc1cccc2ccccc12)c1cccc([N+](=O)[O-])c1,1.7*,5.9,0.8,0.084,i,
COc1cccc(NC(=O)c2ccc(-c3ccccc3[N+](=O)[O-])o2)c1,0.1,-7.4,-0.2,·,·,
O=C(c1ccccc1)c1ccc(OCC(O)CNCc2ccc(F)cc2)cc1 (configuration not stated),-0.3,-2.7,2.7,·,·,
CCCNC(=O)Nc1ccc2c(c1)C(=O)N(C)C[C@@H](OC)[C@@H](C)CN(C(=O)C1CCOCC1)[C@@H](C)CO2,-0.1,·,-0.1,·,·,
Cc1ccc(-c2cn3cccnc3n2)cc1,0.0,-2.8,-3.0,·,·,
C[C@@H]1CN([C@H](C)CO)C(=O)c2cccc(NS(=O)(=O)c3ccc(F)cc3)c2O[C@@H]1CN(C)CC1CC1,0.0,·,0.3,·,·,
O=C(C[C@@H]1CC[C@@H]2[C@H](COC[C@@H](O)CN2Cc2nccs2)O1)NCc1ccccc1,·,·,-0.1,·,·,
Cc1c(/C=N\NC(=O)c2cccc(F)c2)cnn1C,2.0*,-0.1,1.3,0.168,i,
COC12CC(=O)C(C(C)=O)=C(O)C1(C)c1c(O)c(C)c(O)c(C(C)=O)c1O2 (configuration not stated),1.4*,-1.1,-1.5,0.139,i,
CCOc1ccc(N2C(=O)C(CC(=O)Nc3ccc(F)cc3)N(Cc3ccccn3)C2=S)cc1 (configuration not stated),1.7*,-0.9,2.9,-0.354,i,
COc1ccccc1NC(=O)Nc1nc(CC(=O)Nc2ccc(OC)c(OC)c2)cs1,1.1,·,-1.1,·,·,
O=C(Nc1ccccc1)Nc1ccc2snnc2c1,·,-3.7,·,·,·,
COc1ccc(CN(C)C[C@H]2Oc3ccc(NS(=O)(=O)c4ccc(F)cc4)cc3C(=O)N([C@@H](C)CO)C[C@H]2C)cc1,0.8,·,3.8,·,·,
C/C(=N\NC(=O)CNC(=O)c1ccncc1)c1ccc(C)cc1,1.6*,-3.7,-1.4,0.043,i,
C/C=C/c1cnc2c(c1)C(=O)N([C@@H](C)CO)C[C@H](C)[C@@H](CN(C)C(=O)c1ccc3c(c1)OCO3)O2,2.6*,·,-2.6,0.175,i,
Cc1cc(C)nc(NS(=O)(=O)c2ccc(NC(=O)c3cc(-c4ccccc4)nc4ccccc34)cc2)n1,0.2,0.2,-2.1,·,·,
SMILES,FGF22 binding-1,Vif inh,CFTR F508del cor,FGF22 binding-2,SYPRO no-protein,others
Cc1[nH]c2ccccc2c1/C=N/NC(=O)c1cccc(F)c1,2.0*,-1.9,-1.9,0.128,i,
COc1cc(C2C(C#N)=C(N)Oc3n[nH]c(-c4cccnc4)c32)cc(Br)c1O (configuration not stated),1.8*,-2.4,-0.7,0.276,i,
Nc1c(N(CCO)C(=O)COc2ccc(Cl)cc2)c(=O)[nH]c(=O)n1Cc1ccccc1,1.8*,·,-1.4,0.053,i,
CCc1cccc2c(C(=O)C(F)(F)F)cn(CC(=O)NCC3CCCO3)c12 (configuration not stated),0.1,-0.3,0.6,·,·,
Cc1ccc([N+](=O)[O-])cc1NC(=O)c1ccc(CSc2ccccc2)cc1,·,-3.8,·,·,·,
CO[C@H]1CN(C)C(=O)c2ccc(NC(=O)C3CCCCC3)cc2OC[C@H](C)N(Cc2cccnc2)C[C@@H]1C,0.3,·,1.1,·,·,
C/C=C/c1cnc2c(c1)C(=O)N([C@@H](C)CO)C[C@@H](C)[C@@H](CN(C)S(=O)(=O)c1cn(C)cn1)O2,-0.2,·,0.6,·,·,
CC(C)NC(=O)N(C)C[C@H]1Oc2ccc(NC(=O)C3CCCCC3)cc2CC(=O)N([C@H](C)CO)C[C@@H]1C,0.5,·,-1.4,·,·,
CSc1ccc(/C=N/NC(=O)c2ccc3nc[nH]c3c2)cc1,2.2*,-1.3,-0.2,·,i,FGF22 TSA=0.1
CC(=O)N(C)C[C@H]1Oc2cc(C#Cc3ccccn3)ccc2S(=O)(=O)N([C@@H](C)CO)C[C@H]1C,-0.2,·,1.7,·,·,
O=C(NCCCN1CCOCC1)c1ccc(Br)cc1,·,-3.1,·,·,·,
O=C(NCC[C@H]1CC[C@H](NC(=O)C2CCOCC2)[C@@H](CO)O1)Nc1ccc(Cl)cc1,1.5*,·,0.9,-0.047,i,
C[C@H](CO)N1C[C@H](C)[C@H](CN(C)C(=O)Nc2ccc3c(c2)OCO3)Oc2cc(C3=CCCCC3)ccc2S1(=O)=O,1.6*,·,1.6,-0.031,11.2µM*,
CNC(=O)C[C@H]1CC[C@@H]2[C@H](COc3ccc(NC(=O)c4ccccc4OC)cc3C(=O)N2C)O1,2.6*,·,2.3,-0.021,i,
C[C@H]1CN([C@@H](C)CO)C(=O)c2cc(NS(=O)(=O)c3cn(C)cn3)ccc2O[C@@H]1CN(C)Cc1ccc(C(=O)O)cc1,1.1,·,0.0,·,·,
COc1ccc(-c2ccc3c(c2)[C@@H]2[C@@H](CCN2S(=O)(=O)c2ccc(OC)cc2)[C@@H](CO)N3C)cc1,0.2,·,-2.3,·,·,
O=C(NCc1ccncc1)c1cccc(S(=O)(=O)NCc2ccccc2)c1,-0.3,-2.0,-1.4,·,·,
CC(C)NC(=O)N(C)C[C@H]1OCCCC[C@H](C)Oc2ccc(N(C)C)cc2C(=O)N([C@@H](C)CO)C[C@@H]1C,-1.0,·,1.2,·,·,
NS(=O)(=O)c1ccc(NC(=O)Nc2cccc(Cl)c2)cc1,2.2*,-1.5,4.3,-0.043,i,
O=C(COC(=O)Cc1ccc(Cl)cc1)NCc1ccc(F)cc1,-0.1,-8.0,-4.1,·,·,
CN1/C(=C\C(=O)c2cccc([N+](=O)[O-])c2)Sc2ccccc21,2.2*,8.5,0.0,0.013,i,
